Results published in ChEMBL document CHEMBL3988442, “University of Dundee, Small-Polar-MMV Screening Library” (2021).
The whole screen tested about 48,000 compounds, of which about 13,000 (27%) showed an effect of 50% or more. This is one part of the list.

Tested on: Wolbachia pipientis
Test: Anti-Wolbachia Cell-Based Screen
Assay type: functional
Design: scale not given: in the data most compounds retested in dose-response had high values
Conditions: 5 µM

Row | SMILES | Percent Effect [%]
1 | Cc1ccc2cc(C(=O)NCCn3nc4ccccn4c3=O)[nH]c2c1 | 12.5
2 | CN1C(=O)C(C)(C)COc2cc(NS(=O)(=O)c3ccccc3F)ccc21 | 192.1
3 | Cc1nc(O)cc(C2CCN(C(=O)C(C)Cn3nc(C)nc3C)CC2)n1 (centres undefined) | -10.44
4 | Cc1cc(C)n(CCNCc2cc(-c3ccccc3)c[nH]c2=O)n1 | 81.59
5 | O=C(O)C(F)(F)F.O=C(c1ccccc1F)N1C[C@H]2CCC[C@@]2(COCc2ccncc2)C1 | -1.474
6 | CN(C)C[C@H]1OC[C@@H]2CN(C(=O)NCc3cccnc3)CC[C@@H]21.O=C(O)C(F)(F)F.O=C(O)C(F)(F)F | -2.462
7 | CCc1nc(NCC(=O)N2CCOCC2)c2c(n1)c(C)nn2CC | 7.048
8 | Cc1[nH]ccc1C(=O)N1CCCN1C(=O)OC(C)(C)C | -3.846
9 | CC(C)c1cc(C(=O)N2C[C@H]3CC[C@@H]2CN(Cc2cccnc2)C3)no1 | 0.5633
10 | CC(C)c1nnc2n1CCN(C(=O)c1ccc3cc[nH]c3c1)C2 | -4.188
11 | COCc1noc(-c2ccc(N(C)Cc3cn(C)nc3C)nc2)n1 | -0.7863
12 | COc1ncccc1C(=O)NC1(c2cccc(F)c2)CCOCC1 | 0.9313
13 | Cc1cc2c(cc1C)OC1(C=C2)CCN(CC(=O)N2CCOCC2)CC1 | 107.9
14 | CCS(=O)(=O)N1CCC[C@]2(C(=O)N(C)C)CN(c3ccccn3)C[C@@H]2C1.O=C(O)C(F)(F)F | -14.88
15 | COCC(=O)N1CCC2(CC1)NC(=O)[C@H]1CN(C(=O)N(C)C)C[C@H]12 | -27.95
16 | O=C(O)C(F)(F)F.O=C(c1cc[nH]n1)N1CCC(F)(F)C2(CCN(c3ccccn3)C2)C1 (centres undefined) | -20.89
17 | CC(C)c1ncc2c(n1)CN(Cc1nc(-c3ccco3)no1)CC2 | 103.4
18 | CN1CCN(c2cnn(Cc3ccc(S(C)(=O)=O)cc3)c(=O)c2)CC1 | 4.016
19 | Cc1cc(C)n(C2CCCN(C(=O)c3cccc4c3OCO4)C2)n1 (centres undefined) | 86.78
20 | C[C@@H]1CN(C(=O)c2ccc(Br)cc2F)CC(C(N)=O)O1 (some centres undefined) | -4.259
21 | CCCOC(=O)N1CCCC(c2nnc(CN3CCOCC3)n2C)C1 (centres undefined) | -3.793
22 | CC(C)c1noc(CN2CCC3(CCCO3)CCC2=O)n1 (centres undefined) | -7.858

Row | SMILES | Percent Effect [%]
23 | CN1CCC(c2cccc(-c3cccc(C(=O)O)c3)n2)CC1 | 172.2
24 | Cc1oncc1C(=O)N1CC[C@H]2[C@@H]1CCC(=O)N2c1cccnc1.O=C(O)C(F)(F)F | -37.57
25 | CC(=O)N1[C@H](Cn2cncn2)C[C@@H]2CN(Cc3nccs3)CC[C@@H]21 | 4.372
26 | CCc1ccc(CN2CCC3(CCCN(C(=O)N(C)C)C3)C2)o1 (centres undefined) | 2.362
27 | Cc1cc(C)n(CC(C)NC2CCN(Cc3cccc(O)c3)CC2)n1 (centres undefined) | -0.5082
28 | COCC(=O)N1CCC2(CC1)CCn1c(-c3cccc(OC)c3)cnc12 | -17.52
29 | COC(=O)C1CCCN1C(=O)c1ccc(Br)cc1F (centres undefined) | 19.55
30 | COc1cc(C(C)=O)ccc1OC12CCCN(CC1)C2 (centres undefined) | 108.8
31 | CCc1cnc2c(c1Nc1ccccc1OC)c(=O)n(C)c(=O)n2C | 117.3
32 | Nc1nc2c(c(NC(=O)Nc3ccccc3)n1)CCCC2 | -9.493
33 | O=C(NCC1CC1)Nc1cnc2ccc(F)cc2c1O | 100.3
34 | COCCC1CCCCN1Cc1nc(Cc2cccc(F)c2)no1 (centres undefined) | 4.701
35 | COc1ccc(OCc2nc(C(=O)NCCN3CCOCC3)co2)cc1 | -20.12
36 | CN(C)c1ccc2c(c1)CN(C(=O)c1ccco1)C2c1cnco1 (centres undefined) | 6.499
37 | CCc1nnc2n1CCN(C(=O)c1cnc3ccccc3n1)C2 | -19.02
38 | CC(C)CC(C#N)NC(=O)CCNC(=O)C(C)(C)C (centres undefined) | 9.809
39 | Cc1ccc(S(=O)(=O)N2CC[C@@H](O)C2)c(F)c1 | -13.3
40 | COc1c(CNCC(O)COc2ccc3c(c2)OCO3)c(C)nn1C (centres undefined) | 70.56
41 | CSCC(=O)N[C@H]1CN(CC2CCOCC2)C[C@@H]1c1ccccc1 | 6.905
42 | Cc1ccc(CN2CCOC3(CCCN(C(=O)c4ccco4)C3)C2)o1 (centres undefined) | -7.626
43 | CCc1nc(C2CCCN(C(=O)C3=NN(CC)C(=O)CC3)C2)no1 (centres undefined) | 20.67
44 | CC(C)C(C)NC(=O)CCN1C(=O)CCc2cc(F)ccc21 (centres undefined) | -7.908

Row | SMILES | Percent Effect [%]
45 | COCCn1ccc2c(NC(=O)c3n[nH]c4c3CCCC4)cccc21 | 111.2
46 | Cc1nc(CN2C(=O)COC3(CCN(C)CC3)C2C)cs1.O=C(O)C(F)(F)F (centres undefined) | 127.2
47 | COc1c(CNC2CCN(CC(=O)NC3CC3)CC2)c(C)nn1C | -12.1
48 | C[C@@H]1CN(c2cc(N3CCC(O)CC3)ncn2)C[C@@]1(O)C1CC1 | -16.8
49 | CCc1nc(CNC2CCCc3c2cnn3CC)cs1 (centres undefined) | 1.475
50 | O=C(O)C(F)(F)F.O=S(=O)(C1CC1)N1C[C@H](Oc2ccccn2)[C@H]2OCCC[C@H]21 | 9.296
51 | Cc1nccn1CCC(=O)N1CCC2(CCC(=O)N(CC3CC3)C2)CC1 | 117.2
52 | Cc1nccn1-c1ccc(CN2CC3C[C@@H](O)CN3C[C@@H]2C)cc1 (some centres undefined) | 108
53 | Fc1ccc(CN2CCO[C@H]3[C@H](OCCN4CCCC4)CC[C@@H]32)cc1.O=C(O)C(F)(F)F.O=C(O)C(F)(F)F | -15.45
54 | Nc1cc(CCCNC(=O)NC2CC2)nn1-c1ccccc1 | -28.53
55 | CNC(=O)C(C)CN(C)C(=O)Nc1ccc(Cl)cc1-n1cccc1 (centres undefined) | 0.2413
56 | c1ccc(CCCC2CN(Cc3ncc[nH]3)CCO2)cc1 (centres undefined) | 98.97
57 | O=C(Cc1cccs1)N1Cc2nc(CN3CCCC3)oc2C1 | 101.2
58 | CCOC(=O)[C@]12CCCN(Cc3nccs3)C[C@H]1CN(S(C)(=O)=O)C2.O=C(O)C(F)(F)F | -4.113
59 | O=C(c1ccoc1)N1CCCC1C1CCN(Cc2ccccc2)CC1 (centres undefined) | -51.53
60 | CN(C)C(=O)CN1C(=O)[C@H]2CC[C@@H]1CN(Cc1ccccc1C#N)C2 | -21.45
61 | CCC(C(=O)NCc1ccn(-c2ccc(F)cc2)n1)N1CCCC1=O (centres undefined) | 13.5
62 | CC/C=C(/C)C(=O)NCc1ccnc(OC)c1 | -6.401
63 | CN(C)c1ncccc1CNS(=O)(=O)c1ccc(F)cc1F | 106.1
64 | CC(C)(NCC(=O)NCCC#N)c1ccc2c(c1)OCCO2 | 4.777
